This note sets out measurements from PubChem BioAssay.

Test [1] is described as follows: viability loss with induced miR-34 in A549 – imaging, A549 dox-inducible miR-34, nuclei and caspase counts, primary screen (AID 1347080;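 active = compounds whose cell count with miR-34 switched on is under 0.7 times the count with it off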). The settings on record: A549 miR-34 inducible, Hoechst nuclei count, 48 h.
The nature of test [2]: MELAS cybrid and Rieske KO viability enhancers – cell-based, MELAS cybrids, Rieske KO mouse fibroblasts, CellTiter-Glo, primary screen (AID 1508586).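 Also: z relative to plate mean and SD of compound and empty wells.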 The following applies: low glucose.
Test [3] can be described thus: galactose survival enhancers in mitochondrial complex I cybrids – cell-based, galactose medium, ATP luminescence, primary screen (AID 1645843;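 active = z-score of at least 1.8 in each of two replicates, scored against plate mean and spread of sample wells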;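 also: positive z means more ATP and so rescue of galactose-driven cybrid death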). The settings on record: complex I mutant cybrid cells, 72 h, stronger effect = higher value.
Test [4] in a line: P. berghei load reduction in hepatocytes – cell-based, HepG2, luciferase luminescence, HepG2 viability, primary screen (AID 624349; in the data active = parasite load remaining mostly below about 12%, no sharp cut-off; inactive = mostly above about 10%;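 also: 100% = mean of DMSO negative control wells on the same plate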). The settings on record: P. berghei liver stage in HepG2, luciferase luminescence, concentration not given here; parasite load remaining: stronger effect = lower value; viability: measured here: HepG2 viability without parasites.
Test [5] addresses NAD(+) hydrolase SARM1 (Homo sapiens) (UniProt Q6SZW1). The test is described as follows: blocking NAD cleavage by SARM1 SAM-TIR – cell lysate, NAD-Glo luminescence (AID 1508614;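 active = compound whose remaining NAD level is above about 45 nM, limit read from the data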;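 also: higher remaining NAD means stronger inhibition of SARM1 NADase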). The settings on record: SAM-TIR HEK293T lysate NADase, at 1 µM, stronger effect = higher value.
Test [6] deals with Mitogen-activated protein kinase 7 (Homo sapiens) (UniProt Q13164). The test is described as follows: Gal4-ERK5 driven luciferase induction – cell-based, HTS, primary screen (AID 1508626;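 active = luciferase signal above three times the same-plate solvent-only control wells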;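 also: luciferase driven by Gal4-ERK5 fusion binding five Gal4 sites before minimal TATA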). The settings on record: HeLa Gal4-ERK5 transactivation, 18 h, at 5 µM, stronger effect = higher value.
Mitogen-activated protein kinase 7 (Homo sapiens), sequence (Q13164 whole entry, looked up, the tested form may be a part): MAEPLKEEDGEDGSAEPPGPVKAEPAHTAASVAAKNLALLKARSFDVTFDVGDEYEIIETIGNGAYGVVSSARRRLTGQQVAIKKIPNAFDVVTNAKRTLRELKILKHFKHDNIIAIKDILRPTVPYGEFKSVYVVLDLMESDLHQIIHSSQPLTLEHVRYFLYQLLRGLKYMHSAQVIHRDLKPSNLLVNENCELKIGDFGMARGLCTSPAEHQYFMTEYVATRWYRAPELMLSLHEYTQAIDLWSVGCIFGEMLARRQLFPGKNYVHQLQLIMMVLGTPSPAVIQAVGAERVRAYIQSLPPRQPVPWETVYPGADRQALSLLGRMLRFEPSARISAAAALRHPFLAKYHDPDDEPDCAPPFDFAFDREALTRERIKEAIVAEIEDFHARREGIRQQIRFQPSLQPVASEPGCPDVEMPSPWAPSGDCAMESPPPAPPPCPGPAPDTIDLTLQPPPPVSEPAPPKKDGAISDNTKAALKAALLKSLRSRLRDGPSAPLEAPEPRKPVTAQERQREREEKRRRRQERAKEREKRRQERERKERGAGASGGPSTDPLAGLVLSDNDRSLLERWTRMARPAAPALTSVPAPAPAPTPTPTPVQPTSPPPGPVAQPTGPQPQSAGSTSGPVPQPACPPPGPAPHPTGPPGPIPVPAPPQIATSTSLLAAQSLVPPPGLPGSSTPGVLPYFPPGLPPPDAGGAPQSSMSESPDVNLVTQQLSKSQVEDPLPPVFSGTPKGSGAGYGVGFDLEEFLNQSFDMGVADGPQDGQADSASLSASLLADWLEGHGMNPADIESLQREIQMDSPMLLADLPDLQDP
A short description of test [7]: compounds altering viability of human ES cells (AID 493140; call rule not given here;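 also: cells exposed to compounds for four days before counting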). The following applies: human embryonic stem cell survival screen; stronger effect = higher value.
[8] abbreviates: measured here: relative caspase fold change +Dox/-Dox.
The mark [9] stands for this setting: measured here: total cells with miR-34 induction, stronger effect = lower value.
The mark [10] stands for this setting: measured here: total cells without miR-34 induction.
Setting [11] is: MELAS cybrid survival, CellTiter-Glo 48 h, stronger effect = higher value.
[12] abbreviates: Rieske KO mouse fibroblast survival, CellTiter-Glo 72 h.
Setting [13] is: stronger effect = lower value, cell number ratio, induced over uninduced.

Values joined by “and” are separate entries in the source; they are usually repeats but may differ in a detail not shown here. Equal entries are not always repeated. Active and inactive are the calls of the source.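 The calls were made as follows, unless noted: active = mean z-score across replicates of 1.96 or higher in either the MELAS or the Rieske mutant cell line; inactive = the rest.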

NAD(+) hydrolase SARM1 (Homo sapiens), sequence (Q6SZW1 whole entry, looked up, the tested form may be a part): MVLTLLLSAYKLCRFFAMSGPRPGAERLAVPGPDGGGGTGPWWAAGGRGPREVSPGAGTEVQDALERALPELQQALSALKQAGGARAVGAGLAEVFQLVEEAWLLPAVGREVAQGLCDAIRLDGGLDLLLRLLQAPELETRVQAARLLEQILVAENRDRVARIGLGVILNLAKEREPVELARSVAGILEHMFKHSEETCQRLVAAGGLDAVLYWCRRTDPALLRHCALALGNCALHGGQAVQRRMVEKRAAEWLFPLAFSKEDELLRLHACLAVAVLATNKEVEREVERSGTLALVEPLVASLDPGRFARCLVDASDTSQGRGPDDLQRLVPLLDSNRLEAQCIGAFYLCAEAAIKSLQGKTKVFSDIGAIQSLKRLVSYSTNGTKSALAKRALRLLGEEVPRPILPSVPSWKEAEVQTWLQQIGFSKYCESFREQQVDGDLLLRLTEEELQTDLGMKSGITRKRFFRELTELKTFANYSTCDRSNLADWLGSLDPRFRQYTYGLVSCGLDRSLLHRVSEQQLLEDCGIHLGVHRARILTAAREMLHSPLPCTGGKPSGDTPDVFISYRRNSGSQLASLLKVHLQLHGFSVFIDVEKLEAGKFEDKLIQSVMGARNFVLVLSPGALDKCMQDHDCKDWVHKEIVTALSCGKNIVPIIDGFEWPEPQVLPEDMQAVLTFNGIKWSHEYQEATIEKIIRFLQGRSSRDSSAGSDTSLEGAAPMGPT

As to `N#CC(OC1OC(COC2OC(CO)C(O)C(O)C2O)C(O)C(O)C1O)c1ccccc1` (configuration not stated), the fold change in test [1] (stronger effect = lower value) was 0.82 (inactive); in test [1] (setting [8]), 1. Moreover, the cell count in test [1] (setting [9]) came out at 6790; in test [1] (setting [10]) it was 8280. The z-score in test [2] (setting [11]) was -0.2 (inactive); in test [2] (setting [12]), -0.452.
For the molecule `C[C@]12NC(Cc3ccccc31)c1ccccc12`, the fold change is 0.981 (inactive) in test [1] (stronger effect = lower value) and 0.318 in test [1] (setting [8]). The cell count in test [1] (setting [9]) worked out at 8080; in test [1] (setting [10]) it was 8230. Further, the z-score in test [2] (setting [11]) was -0.147 (inactive); in test [2] (setting [12]) it was -0.0728.
In the case of `CCCC[N+]1(C)[C@@H]2CC(OC(=O)C(CO)c3ccccc3)C[C@H]1[C@@H]1O[C@@H]12` (some centres not stated), the fold change is 0.94 (inactive) in test [1] (setting [13]) and 1.14 in test [1] (setting [8]). Also, the cell count in test [1] (setting [9]) was determined as 9330; in test [1] (setting [10]), 9930. Besides, the z-score in test [2] (setting [11]) is -0.311 (inactive); in test [2] (setting [12]), 0.426.
In the case of `CC1CCCC=C[C@@H]2CC(O)C[C@H]2C(O)C=CC(=O)O1` (some centres not stated), the fold change in test [1] (setting [13]) was 1.09 (inactive); in test [1] (setting [8]) it was 1.21. Besides, the cell count in test [1] (setting [9]) came to 2230; in test [1] (setting [10]) it was 2050. Further, the z-score in test [2] (setting [11]) was 4.01 (active); in test [2] (setting [12]), -2.64.
In the case of `Cc1cc(C(=O)CN2CCCC2)c(C)n1-c1ccc(F)cc1`, the figures for the fold change in test [1] (stronger effect = lower value) and in test [1] (setting [8]) were 0.909 (inactive) and 0.246, respectively. The cell count in test [1] (setting [9]) worked out at 8040; in test [1] (setting [10]), 8840. In addition, the z-score was -0.384 (inactive) in test [2] (setting [11]) and 0.483 in test [2] (setting [12]).
Regarding `CC1CC[C@H]2C(C)C(=O)O[C@@H]3O[C@@]4(C)CC[C@@H]1[C@]32OO4` (some centres not stated), the figures for the fold change in test [1] (setting [13]) and in test [1] (setting [8]) were 0.916 (inactive) and 0.744, respectively. Besides, the cell count is 6910 in test [1] (setting [9]) and 7540 in test [1] (setting [10]). Further, the z-score in test [2] (setting [11]) was -0.427 (inactive); in test [2] (setting [12]) it was 0.217.
For `CC1OC(OC2CC(O)[C@]3(CO)[C@H]4C(O)C[C@]5(C)C(C6=CC(=O)OC6)CC[C@]5(O)[C@@H]4CC[C@]3(O)C2)C(O)C(O)C1O` (some centres not stated), the fold change in test [1] (setting [13]) was 0.851 (inactive); in test [1] (setting [8]), 1.17. The cell count in test [1] (setting [9]) amounted to 388; in test [1] (setting [10]) it was 456. Also, the z-score in test [2] (setting [11]) is 0.346 (inactive); in test [2] (setting [12]) it was -0.151.
For the molecule `Clc1ccc(C(Cn2ccnc2)OCc2c(Cl)cccc2Cl)c(Cl)c1` (configuration not stated), the fold change in test [1] (setting [13]) is 0.876 (inactive) and 0.926 (inactive); in test [1] (setting [8]), 1.06 and 1.05. Further, the cell count in test [1] (setting [9]) was 8420 and 7330; in test [1] (setting [10]), 9620 and 7910. The z-score is -0.214 (inactive) and 1.01 (inactive) in test [2] (setting [11]); -1.26 and 0.334 in test [2] (setting [12]).
As to `C[C@]12CCC(O)C[C@@H]1CC[C@@H]1[C@H]2CC[C@]2(C)C(=O)CC[C@@H]12` (some centres not stated), the values for the fold change in test [1] (stronger effect = lower value) and in test [1] (setting [8]) were 0.933 (inactive) and 1.48, respectively. For the same molecule, the cell count in test [1] (setting [9]) was found to be 7540; in test [1] (setting [10]) it was 8080. In addition, the z-score in test [2] (setting [11]) was -0.116 (inactive); in test [2] (setting [12]), -0.417.
For the molecule `O=c1cccc2n1CC1CNCC2C1` (configuration not stated), the values for the fold change in test [1] (stronger effect = lower value) and in test [1] (setting [8]) were 0.908 (inactive) and 1.17, respectively. Moreover, the cell count in test [1] (setting [9]) came out at 7650; in test [1] (setting [10]), 8430. The values for the z-score in test [2] (setting [11]) and in test [2] (setting [12]) were -0.233 (inactive) and -0.215, respectively.
Turning to `O=c1ccc2cc(OC3OC(CO)C(O)C(O)C3O)c(O)cc2o1` (configuration not stated), the fold change was 0.961 (inactive) in test [1] (setting [13]) and 0.851 in test [1] (setting [8]). For the same molecule, the figures for the cell count in test [1] (setting [9]) and in test [1] (setting [10]) were 9070 and 9440, respectively. For the same molecule, the z-score was -0.23 (inactive) in test [2] (setting [11]) and 0.0251 in test [2] (setting [12]).
On to `NC(CC(=O)N1CCn2c(nnc2C(F)(F)F)C1)Cc1cc(F)c(F)cc1F` (configuration not stated), for which the figures for the fold change in test [1] (setting [13]) and in test [1] (setting [8]) were 0.922 (inactive) and 0.671, respectively. In addition, the cell count is 9670 in test [1] (setting [9]) and 10500 in test [1] (setting [10]). The z-score in test [2] (setting [11]) was -0.323 (inactive); in test [2] (setting [12]), 0.499.
For the molecule `c1cc2c(cc1C1OC[C@H]3C(c4ccc5c(c4)OCO5)OC[C@H]13)OCO2` (some centres not stated), the fold change was 0.925 (inactive) in test [1] (setting [13]) and 0.861 in test [1] (setting [8]). The results for the cell count in test [1] (setting [9]) and in test [1] (setting [10]) were 8900 and 9620, respectively. Further, the results for the z-score in test [2] (setting [11]) and in test [2] (setting [12]) were -0.349 (inactive) and 0.747, respectively.
Take `C[C@]12CCC(O)CC1=CC[C@@H]1[C@H]2CC[C@]2(C)C(=O)CC[C@@H]12` (some centres not stated): the fold change in test [1] (stronger effect = lower value) was 0.867 (inactive); in test [1] (setting [8]), 0.858. Also, the cell count worked out at 8270 in test [1] (setting [9]) and 9530 in test [1] (setting [10]). The results for the z-score in test [2] (setting [11]) and in test [2] (setting [12]) were -0.412 (inactive) and 0.289, respectively.
Turning to `COc1cccc2ncn(Cc3cn4ccccc4n3)c(=O)c12`, the fold change in test [1] (setting [13]) was 0.944 (inactive); in test [1] (setting [8]), 1.17. The cell count in test [1] (setting [9]) is 9180; in test [1] (setting [10]) it was 9730. Further, the values for the z-score in test [2] (setting [11]), in test [2] (setting [12]) and in test [3] were -0.241 (inactive), -0.636 and -0.6 (inactive), respectively.
For the molecule `C=C1N[C@@H](Cc2ccc3[nH]cc(CCN(C)C)c3c2)CO1`, in test [4], the parasite load remaining was 49.1% (inactive). Also, in test [4], the viability amounted to 107%. The fold change in test [1] (stronger effect = lower value) was 0.795 (inactive); in test [1] (setting [8]), 1.08. Besides, the values for the cell count in test [1] (setting [9]) and in test [1] (setting [10]) were 9100 and 11400, respectively. The z-score in test [2] (setting [11]) was 0.499 (inactive); in test [2] (setting [12]) it was 0.377; in test [3] it was 0.28 (inactive).
Take `O=C1CCC[C@@H]2[C@@H]3CCCN4CCC[C@H](CN12)[C@@H]34`: the results for the fold change in test [1] (setting [13]) and in test [1] (setting [8]) were 0.961 (inactive) and 1.02, respectively. Further, the cell count turned out to be 9040 in test [1] (setting [9]) and 9410 in test [1] (setting [10]). For the same molecule, the z-score in test [2] (setting [11]) is -0.296 (inactive); in test [2] (setting [12]), 0.336.
As to `O=C1C[C@@H]2OCC=C3CN4CC[C@]56c7ccccc7N1[C@H]5[C@H]2[C@H]3C[C@H]46`, the parasite load remaining in test [4] is 96.5% (inactive). The viability in test [4] was 226%. Also, the fold change in test [1] (stronger effect = lower value) is 0.929 (inactive); in test [1] (setting [8]), 1.24. Besides, the cell count in test [1] (setting [9]) stood at 10000; in test [1] (setting [10]), 10800. Further, the z-score in test [2] (setting [11]) was 0.997 (inactive); in test [2] (setting [12]), 0.445; in test [3], 0.365 (inactive). In test [5], the remaining NAD is 10 nM (inactive). Further, the luciferase signal in test [6] is 48 AU (inactive).
Turning to `CCCC(=O)OCC[N+](C)(C)C`, the parasite load remaining in test [4] was 42.8% (inactive). Moreover, the viability in test [4] came to 107%. For the same molecule, the fold change is 0.934 (inactive) in test [1] (stronger effect = lower value) and 0.999 in test [1] (setting [8]). In addition, the cell count in test [1] (setting [9]) is 10000; in test [1] (setting [10]), 10700. Also, the z-score was 0.357 (inactive) in test [2] (setting [11]), 0.101 in test [2] (setting [12]) and 0.43 (inactive) in test [3].
For the molecule `CC(=O)O[C@H]1CC[C@@]2(C)C(=CC[C@@H]3[C@@H]2CC[C@]2(C)C(=O)CC[C@@H]32)C1`, the survival in test [7] is 0.583 (inactive). For the same molecule, in test [4], the parasite load remaining is 73.2% (inactive). The viability in test [4] came out at 93.1%. In addition, the fold change in test [1] (stronger effect = lower value) is 0.892 (inactive); in test [1] (setting [8]), 1.2. For the same molecule, the cell count in test [1] (setting [9]) was determined as 9250; in test [1] (setting [10]) it was 10400. The z-score in test [2] (setting [11]) was 0.711 (inactive); in test [2] (setting [12]), -0.302. In addition, in test [6], the luciferase signal was 56 AU (inactive).
With `COC1=C[C@@H]2C3Cc4ccc(OC)c(O)c4[C@]2(CCN3C)CC1=O`, the fold change in test [1] (stronger effect = lower value) was 0.895 (inactive); in test [1] (setting [8]), 0.909. Also, the cell count in test [1] (setting [9]) was 8920; in test [1] (setting [10]), 9970. Moreover, the z-score in test [2] (setting [11]) was -0.311 (inactive); in test [2] (setting [12]), 0.879.
